Out of some 2,300 compounds screened, about 1,400 (61%) were called active. Another 29% or so got no clear call; they are omitted. Calls follow the shape of the dose curve; as a rule, active = well fitted inhibition curve with a large enough effect; inconclusive = small, poorly fitted or top-dose-only effect, or effect the other way; inactive = no such curve, though single readings can be large or run the other way. So high a share suggests a set chosen from earlier hits. The list shows a part of the results.
Assay: Confirmation screen for delayed death inhibitors of the malarial parasite plastid, 96 hour incubation; also: nearly all actives have a fitted effect of over 60% in size
Details: P. falciparum luciferase growth in erythrocytes; series mostly up to 28.7 µM; activity change, negative = inhibition: at the top concentration
From the text: The goal of this screen is to discover new antimalarial compounds that act by inhibiting the development of the apicoplast in the malarial parasite Plasmodium falciparum. The biochemical processes that make this organelle essential for erythrocytic stage parasites are not well understood. However, antibiotics, such as azithromycin and tetracycline, which target the apicoplast translational machinery, have a potent antimalarial effect. […] We have developed a cell-based assay that measures parasite growth based on the expression of an integrated copy of a firefly luciferase reporter. To detect small molecules that cause this "delayed death phenotype, erythrocytes infected with the luciferase-expressing parasites were incubated with compounds for either one or two generations, corresponding to 48 and 96 hours, respectively. Compounds that inhibit parasite growth in the second generation, but not the first, should be enriched in antimalarials that target the apicoplast. Growth inhibition is detected by a decrease in luciferase activity. MLPCN Grant: R21 NS059500 Assay Provider: David Fidock and Eric Ekland, Columbia University Keywords: NIH Roadmap, MLPCN, MLI, MLSMR, qHTS, NCGC, qHTS, malaria, luciferase, viability
Four microliters of culture medium (RPMI 1640 with 0.5% w/v Albumax (GIBCO), 24 mM sodium bicarbonate and 10 ug/mL gentamycin) were dispensed by a Multi-drop Combi into white solid 1536-well plates (Grenier) and 23 nL compound was added by a pin tool. Four microliters of infected erythrocytes (2% hematocrit, 0.1% parasitemia final concentration) in culture medium were dispensed and the plates incubated for 96 hours at 37 C in 5% CO2. Two microliters of luciferase detection reagent was added and luminescence was detected by a ViewLux (PerkinElmer) reader
% is scaled to controls: 0 for no effect and ±100 for the full control effect; potency is read from the fitted curve at half-maximal effect.

Row | Compound | Potency | activity change, negative = inhibition
1 | CN(Cc1cccc(Cl)c1Cl)C(=O)c1ccc(NC(=O)CC#N)cc1 | 4.47 µM (active) | 
2 | Cc1nn(Cc2ccccc2Cl)c(C)c1C(=O)Nc1nnc(C2CC2)s1 | 11.2 µM (active) | 
3 | CCOc1cc(/C=C2/C(=O)ON=C2C)ccc1OCc1ccccc1 |  | 4.29% (inactive)
4 | COc1cccc(NC(C)C(=O)Nc2cc([N+](=O)[O-])ccc2Cl)c1 (stereo unspecified) | 3.16 µM (active) | 
5 | CCn1c(=O)c(CCC(=O)N2CCOCC2)c(C)c2c(C)nn(-c3ccccc3)c21 | 10 µM (active) | 
6 | COc1cccc(NC(=O)CSc2nc3ccccc3nc2N2CCCC2)c1 | 12.6 µM (active) | 
7 | CCc1ccc(Nc2n[n+](-c3ccccc3)c(-c3cccc(Cl)c3Cl)s2)cc1 | 2.82 µM (active) | 
8 | CC(=O)Nc1sc(C)c(C)c1C(=O)OCC(=O)N(CC(C)C)C1CCS(=O)(=O)C1 (stereo unspecified) | 12.6 µM (active) | 
9 | CCCc1ccc(C(=O)NC(=O)c2ccccc2O)cc1 | 0.562 µM (active) | 
10 | O=C(/C=C/c1ccccc1)/C=C/c1ccccc1 | 2.51 µM (active) | 
11 | CCc1nnc(NC(=O)CSc2ncnc3c2cnn3-c2ccc(OC)cc2)s1 | 12.6 µM (active) | 
12 | Cc1ccc(NC2=CC(=O)CC(C)(C)C2)cc1Cl | 12.6 µM (active) | 
13 | COc1ccc(NS(=O)(=O)c2ccc(N3CCOCC3)c(NC(=O)c3ccc(OC)cc3)c2)cc1 | 11.2 µM (active) | 
14 | O=C(Nc1cc(Cl)ccc1N1CCCC1)C1=NN(c2ccccc2)C(=O)CC1 | 12.6 µM (active) | 
15 | CCCc1cc(=O)n2nc(N3CCC(C(=O)N4CCN(c5ccc(OC)cc5)CC4)CC3)sc2n1 | 10 µM (active) | 
16 | O=C(Nc1ccc(N2CCN(C(=O)c3cccs3)CC2)cc1)c1ccc([N+](=O)[O-])o1 | 2.24 µM (active) | 
17 | Cc1cc(NC(=O)CSc2sc3c(O)cc(=O)[nH]c3c2C#N)ccc1Br | 5.62 µM (active) | 
18 | O=C(OCC(=O)N1CCN(c2ccccc2)CC1)c1cc(Cl)ccc1[N+](=O)[O-] |  | -16.5% (inactive)
19 | C#CC[N+]1(CC#Cc2ccc(C#CC[N+]3(CC#C)CCOCC3)cc2)CCOCC1 | 5.62 µM (active) | 

Row | Compound | Potency | activity change, negative = inhibition
20 | Cc1cccc(N(Cc2ccccc2)C(=O)CN2C(=O)NC3(CCCCC3C)C2=O)c1 (stereo unspecified) | 11.2 µM (active) | 
21 | CC[C@H]1OC(=O)[C@H](C)[C@@H](O[C@H]2C[C@@](C)(OC)[C@@H](O)[C@H](C)O2)C(C)[C@@H](O[C@@H]2O[C@H](C)C[C@H](N(C)C)[C@@H]2O)[C@](C)(OC)C[C@@H](C)C(=O)[C@H](C)[C@@H](O)[C@]1(C)O (stereo partly specified) | 2.82 µM (active) | 
22 | Cc1cccc(-n2ccc(=O)c(C(=O)Nc3ccc(S(=O)(=O)N4CCOCC4)cc3)n2)c1 | 5.01 µM (active) | 
23 | Cc1cc(Sc2nnc(N)s2)c2ccccc2n1 | 5.62 µM (active) | 
24 | COC(=O)C(=C/C(C)=C/c1cccs1)C(=O)OC | 12.6 µM (active) | 
25 | CN1CCN(C(=O)c2cc(COc3c(F)cccc3F)on2)CC1c1ccccc1 (stereo unspecified) |  | -16% (inactive)
26 | CCOC(=O)N1CCN(C(=O)c2ccc3c(c2)N(Cc2cc(C)ccc2C)C(=O)c2ccccc2S3=O)CC1 (stereo unspecified) | 3.98 µM (active) | 
27 | COc1ccccc1N1CC(O)=C(c2nc3ccccc3s2)C1=N | 11.2 µM (active) | 
28 | COc1cccc(/C=N/N2CCN(C3c4ccccc4-c4ccccc43)CC2)c1O | 14.1 µM (active) | 
29 | COc1ccc2c(ccc[n+]2CC(=O)c2ccccc2)c1 | 14.1 µM (active) | 
30 | CC1=C(C(=O)NC2CC(C)(C)Cc3c2cnn3-c2ccc(C)cc2)OCCO1 (stereo unspecified) | 11.2 µM (active) | 
31 | CSc1c(CC(=O)Nc2ccccc2)n(C)c2ccccc12 | 8.91 µM (active) | 
32 | Cc1cccc(CN2C(=O)c3ccccc3S(=O)(=O)c3ccc(C(=O)NCCCN4CCCC4)cc32)c1 | 1.58 µM (active) | 
33 | CCN(CC)CCOC(=O)c1ccc(NC(=O)C(C)NC(=O)C23CC4CC(CC(C4)C2)C3)cc1 (stereo unspecified) | 12.6 µM (active) | 
34 | COc1cccc(NC(=O)c2ccc3c(c2)C(=O)N(CC2CCCO2)C3=O)c1 (stereo unspecified) |  | -15.2% (inactive)
35 | CSc1nnc(C)c(=O)[nH]1 |  | -5.97% (inactive)
36 | COc1ccc(OC)c(-c2nc(C(=O)NC3CCN(Cc4ccccc4)CC3)cc3c2[nH]c2ccccc23)c1 | 4.47 µM (active) | 
37 | Cc1nn(-c2ccccc2)c(N2CCCC2)c1/C=N/NC(=O)c1ccccc1O | 3.98 µM (active) | 
38 | CSCCC(NC(=O)c1ccccc1Cl)C(=O)N1CCN(C(c2ccccc2)c2ccccc2)CC1 (stereo unspecified) | 3.98 µM (active) | 

Row | Compound | Potency | activity change, negative = inhibition
39 | Cc1c(C#N)c(NC(=O)CCl)n(Cc2ccccc2)c1C | 4.47 µM (active) | 
40 | COc1cc(/C=C/C(=O)Nc2cccnc2)cc(OC)c1OC | 11.2 µM (active) | 
41 | O=C(Cc1cccs1)NCCc1ccc(Cl)cc1 | 5.62 µM (active) | 
42 | COc1ccc(CNn2c(-c3ccccc3F)nc3ccccc3c2=O)cc1OC | 5.01 µM (active) | 
43 | Cc1onc(NC(=O)c2ccc([N+](=O)[O-])o2)c1Br | 11.2 µM (active) | 
44 | CCc1ccc(-c2cn(C3CCCCC3)c(=S)[nH]2)cc1 | 6.31 µM (active) | 
45 | O=C(CSc1nc2ccccc2c(=O)[nH]1)Nc1cccc([N+](=O)[O-])c1 | 14.1 µM (active) | 
46 | CN1C[C@@H]2C[C@H]1CN2c1cc2c(cc1F)c(=O)c(C(=O)O)cn2C1CC1 | 2 µM (active) | 
47 | O=C(Nc1nnc(SCc2ccc(F)cc2)s1)c1ccccn1 | 2.82 µM (active) | 
48 | COc1ccc(C2c3c(ncn(CCCN4CCOCC4)c3=N)Oc3ccc4ccccc4c32)cc1OC (stereo unspecified) | 2.24 µM (active) | 
49 | COc1cc([N+](=O)[O-])ccc1NC(=O)Nc1cccnc1 | 10 µM (active) | 
50 | CC(NC(=O)c1ccc([N+](=O)[O-])o1)C12CC3CC(CC(C3)C1)C2 (stereo unspecified) | 6.31 µM (active) | 
51 | O=c1c(Cl)c(Cl)cnn1Cc1nnc(-c2ccc(Cl)cc2)o1 | 12.6 µM (active) | 
52 | O=S(=O)(c1ccc(Cl)c(Cl)c1)c1snnc1-c1ccccc1 | 7.94 µM (active) | 
53 | CC(C)(C)c1nc(SCC(=O)Nc2nc3c(s2)CCCC3)c2ccccc2n1 | 2 µM (active) | 
54 | O=C(Nc1ccc(N2CCN(C(=O)c3ccccc3)CC2)cc1)c1ccc([N+](=O)[O-])o1 | 3.16 µM (active) | 
55 | Cn1c(=O)n(C)c2cc(NC(=O)CCl)ccc21 | 2 µM (active) | 
56 | COc1ccc(C2c3c(ncn(CCN4CCOCC4)c3=N)Oc3ccc4ccccc4c32)cc1OC (stereo unspecified) | 2 µM (active) | 

Source: PubChem BioAssay AID504848 (National Center for Advancing Translational Sciences (NCATS), 2011)
